These results are taken from paper PMC7862700, “An all-to-all approach to the identification of sequence-specific readers for epigenetic DNA modifications on cytosine”.

Holding throughout (assay): DAPPL (digital affinity profiling via proximity ligation, sequencing); 10 mM Tris-HCl pH 7.5, 50 mM NaCl, 1 mM DTT, 4% glycerol, room temperature, 30 min; GST-TFs on glutathione beads, 16-mer random dsDNA library, 0.1% formaldehyde crosslink after washing; high values mean tight binding
Holding throughout (settings): protein: recombinant; tags: N-terminal GST; dsDNA, one strand shown

In one test the target is T1, FLI1 (Homo sapiens, UniProt Q01543 1-452).
T1 sequence: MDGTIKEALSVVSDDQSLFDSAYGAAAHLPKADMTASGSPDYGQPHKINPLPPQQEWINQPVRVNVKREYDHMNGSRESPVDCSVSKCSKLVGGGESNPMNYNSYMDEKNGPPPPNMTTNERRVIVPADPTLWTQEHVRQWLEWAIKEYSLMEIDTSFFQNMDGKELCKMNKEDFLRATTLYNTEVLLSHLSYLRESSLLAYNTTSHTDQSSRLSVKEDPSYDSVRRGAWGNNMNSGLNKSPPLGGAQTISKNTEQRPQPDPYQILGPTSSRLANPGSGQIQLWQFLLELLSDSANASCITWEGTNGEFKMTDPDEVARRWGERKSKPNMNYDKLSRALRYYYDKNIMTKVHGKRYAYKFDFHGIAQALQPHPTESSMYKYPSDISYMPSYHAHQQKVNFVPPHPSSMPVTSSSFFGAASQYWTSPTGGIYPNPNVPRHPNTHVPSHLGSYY
In outline: (§1)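 Each value of binding signal is a hexamer's read frequency for a factor divided by the same hexamer's frequency in the tag-only sample. Barcoded, bead-captured GST fusions of human transcription factors made in yeast were pooled with that sample and incubated with 200 nmole of a random double-stranded 16-mer DNA library in Tris/NaCl/DTT/glycerol buffer at room temperature for 30 min. Washing, 0.1% formaldehyde crosslinking, proximity ligation, PCR and Illumina NextSeq500 sequencing followed.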

A further test addresses T2, ELK1 (Homo sapiens, UniProt P19419 1-428).
T2 sequence: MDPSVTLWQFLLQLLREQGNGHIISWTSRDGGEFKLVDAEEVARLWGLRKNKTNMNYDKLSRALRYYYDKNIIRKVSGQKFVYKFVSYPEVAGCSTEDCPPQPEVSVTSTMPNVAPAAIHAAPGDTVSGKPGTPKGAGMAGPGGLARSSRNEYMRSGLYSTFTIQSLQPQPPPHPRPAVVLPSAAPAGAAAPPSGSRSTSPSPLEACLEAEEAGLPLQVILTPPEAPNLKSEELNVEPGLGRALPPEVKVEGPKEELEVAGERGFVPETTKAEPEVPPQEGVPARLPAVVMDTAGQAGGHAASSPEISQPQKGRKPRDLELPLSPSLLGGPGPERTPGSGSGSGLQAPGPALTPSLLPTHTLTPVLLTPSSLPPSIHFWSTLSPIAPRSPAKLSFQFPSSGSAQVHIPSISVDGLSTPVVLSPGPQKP
The method, boiled down:
as §1

Another test addresses T3, GABPA (Homo sapiens, UniProt Q06546 1-454).
T3 sequence: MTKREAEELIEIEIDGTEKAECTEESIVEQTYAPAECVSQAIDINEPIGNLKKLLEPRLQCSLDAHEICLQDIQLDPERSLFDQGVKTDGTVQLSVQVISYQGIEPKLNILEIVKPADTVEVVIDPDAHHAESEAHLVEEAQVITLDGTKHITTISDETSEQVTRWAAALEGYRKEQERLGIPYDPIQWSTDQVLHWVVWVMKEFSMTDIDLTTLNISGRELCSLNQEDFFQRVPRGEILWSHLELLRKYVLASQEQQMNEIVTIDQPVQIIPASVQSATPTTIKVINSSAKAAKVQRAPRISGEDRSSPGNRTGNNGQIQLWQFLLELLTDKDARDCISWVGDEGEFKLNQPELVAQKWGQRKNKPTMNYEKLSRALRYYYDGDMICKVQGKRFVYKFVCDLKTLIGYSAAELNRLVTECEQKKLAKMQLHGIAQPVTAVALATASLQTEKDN
In outline: as §1

Another test has as its target T4, ERG (Homo sapiens, UniProt P11308 1-479).
T4 sequence: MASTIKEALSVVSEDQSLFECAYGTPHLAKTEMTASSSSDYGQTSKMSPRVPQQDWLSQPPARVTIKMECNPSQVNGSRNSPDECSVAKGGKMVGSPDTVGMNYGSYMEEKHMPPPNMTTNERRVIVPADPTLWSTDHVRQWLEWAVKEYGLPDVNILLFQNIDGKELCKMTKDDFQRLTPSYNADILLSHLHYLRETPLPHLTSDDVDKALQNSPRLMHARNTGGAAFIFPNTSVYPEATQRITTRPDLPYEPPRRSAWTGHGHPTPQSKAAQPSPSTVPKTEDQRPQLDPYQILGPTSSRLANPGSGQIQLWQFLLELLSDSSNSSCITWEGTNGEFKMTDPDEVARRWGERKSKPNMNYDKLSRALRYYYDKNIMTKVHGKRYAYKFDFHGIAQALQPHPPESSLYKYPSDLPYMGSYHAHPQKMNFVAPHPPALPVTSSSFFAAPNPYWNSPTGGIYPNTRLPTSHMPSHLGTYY
In outline:
as §1

The target of the next test is ELF1 (Homo sapiens, UniProt P32519 1-619). In outline: as §1
ELF1, sequence (P32519 whole entry): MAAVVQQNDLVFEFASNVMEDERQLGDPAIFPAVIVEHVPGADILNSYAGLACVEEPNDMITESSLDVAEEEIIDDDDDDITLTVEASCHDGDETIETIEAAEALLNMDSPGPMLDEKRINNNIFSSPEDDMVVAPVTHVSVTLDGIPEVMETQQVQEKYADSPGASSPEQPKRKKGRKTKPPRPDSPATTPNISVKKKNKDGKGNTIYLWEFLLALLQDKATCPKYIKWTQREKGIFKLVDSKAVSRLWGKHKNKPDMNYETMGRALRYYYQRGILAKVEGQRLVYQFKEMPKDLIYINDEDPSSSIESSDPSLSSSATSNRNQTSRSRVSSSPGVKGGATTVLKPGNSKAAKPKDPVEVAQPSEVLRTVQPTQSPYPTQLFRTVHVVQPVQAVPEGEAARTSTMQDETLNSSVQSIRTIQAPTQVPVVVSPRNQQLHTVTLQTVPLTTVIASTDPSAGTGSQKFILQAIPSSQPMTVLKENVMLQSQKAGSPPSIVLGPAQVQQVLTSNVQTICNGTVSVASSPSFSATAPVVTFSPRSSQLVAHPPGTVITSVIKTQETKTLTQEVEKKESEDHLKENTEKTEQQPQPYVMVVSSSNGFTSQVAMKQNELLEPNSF
For a further test, the target named is T5, EHF (Homo sapiens, UniProt Q9NZC4 1-300).
T5 sequence: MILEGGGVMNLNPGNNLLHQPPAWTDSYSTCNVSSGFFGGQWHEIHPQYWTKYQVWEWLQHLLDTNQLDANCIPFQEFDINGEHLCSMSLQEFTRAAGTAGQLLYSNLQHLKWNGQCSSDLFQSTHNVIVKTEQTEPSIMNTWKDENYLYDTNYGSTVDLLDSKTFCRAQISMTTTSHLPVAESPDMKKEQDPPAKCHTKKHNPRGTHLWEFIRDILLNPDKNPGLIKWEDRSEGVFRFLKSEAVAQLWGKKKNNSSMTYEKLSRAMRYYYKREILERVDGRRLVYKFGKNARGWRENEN
In outline:
as §1

The target of a further test is SPIB (Homo sapiens, UniProt Q01892 1-262). In outline: as §1
SPIB, sequence (Q01892 whole entry): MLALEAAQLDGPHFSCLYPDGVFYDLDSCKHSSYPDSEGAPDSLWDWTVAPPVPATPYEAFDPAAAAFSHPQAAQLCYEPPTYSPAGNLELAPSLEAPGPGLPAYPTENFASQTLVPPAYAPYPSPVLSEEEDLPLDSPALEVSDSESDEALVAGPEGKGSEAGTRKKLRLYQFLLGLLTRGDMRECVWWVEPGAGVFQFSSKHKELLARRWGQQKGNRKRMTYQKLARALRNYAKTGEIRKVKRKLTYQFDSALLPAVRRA
The target of a further test is T6, ELK3 (Homo sapiens, UniProt P41970 1-407).
T6 sequence: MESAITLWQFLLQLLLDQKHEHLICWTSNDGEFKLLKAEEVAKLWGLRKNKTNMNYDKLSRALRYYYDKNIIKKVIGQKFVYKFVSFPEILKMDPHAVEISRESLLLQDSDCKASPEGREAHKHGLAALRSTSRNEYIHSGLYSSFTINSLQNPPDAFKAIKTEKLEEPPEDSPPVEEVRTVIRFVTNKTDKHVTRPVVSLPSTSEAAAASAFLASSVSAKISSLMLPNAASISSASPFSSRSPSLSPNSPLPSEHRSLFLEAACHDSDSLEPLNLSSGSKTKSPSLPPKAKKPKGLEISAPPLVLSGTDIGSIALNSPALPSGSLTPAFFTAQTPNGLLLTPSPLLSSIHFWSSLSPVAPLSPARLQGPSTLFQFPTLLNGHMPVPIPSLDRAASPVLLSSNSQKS
In outline: as §1

The next test has as its target T7, ELK4 (Homo sapiens, UniProt P28324-2 1-405).
T7 sequence: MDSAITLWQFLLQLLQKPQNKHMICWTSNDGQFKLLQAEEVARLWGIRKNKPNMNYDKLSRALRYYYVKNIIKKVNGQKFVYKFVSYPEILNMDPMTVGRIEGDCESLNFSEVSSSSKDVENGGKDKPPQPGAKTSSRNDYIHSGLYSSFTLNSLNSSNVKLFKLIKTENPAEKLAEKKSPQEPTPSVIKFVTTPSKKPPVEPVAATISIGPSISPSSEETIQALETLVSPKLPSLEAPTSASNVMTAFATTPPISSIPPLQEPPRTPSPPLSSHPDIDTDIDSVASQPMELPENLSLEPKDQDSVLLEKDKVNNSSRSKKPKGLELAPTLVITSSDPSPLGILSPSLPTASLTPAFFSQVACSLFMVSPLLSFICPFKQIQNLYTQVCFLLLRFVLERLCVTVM
The method, boiled down:
as §1

A further test deals with T8, ETV2 (Homo sapiens, UniProt O00321 1-342).
T8 sequence: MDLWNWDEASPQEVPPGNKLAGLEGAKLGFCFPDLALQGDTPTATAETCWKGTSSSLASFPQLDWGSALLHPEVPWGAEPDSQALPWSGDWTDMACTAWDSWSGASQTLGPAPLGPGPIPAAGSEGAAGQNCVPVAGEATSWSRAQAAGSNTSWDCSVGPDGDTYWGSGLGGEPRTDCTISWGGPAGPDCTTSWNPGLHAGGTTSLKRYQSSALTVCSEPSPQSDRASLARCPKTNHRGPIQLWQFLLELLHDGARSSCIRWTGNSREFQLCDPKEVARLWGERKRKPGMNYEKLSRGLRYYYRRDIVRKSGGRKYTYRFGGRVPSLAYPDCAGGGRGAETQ
The method, boiled down:
as §1

Another test has as its target T9, ETV3L (Homo sapiens, UniProt Q6ZN32 1-361).
T9 sequence: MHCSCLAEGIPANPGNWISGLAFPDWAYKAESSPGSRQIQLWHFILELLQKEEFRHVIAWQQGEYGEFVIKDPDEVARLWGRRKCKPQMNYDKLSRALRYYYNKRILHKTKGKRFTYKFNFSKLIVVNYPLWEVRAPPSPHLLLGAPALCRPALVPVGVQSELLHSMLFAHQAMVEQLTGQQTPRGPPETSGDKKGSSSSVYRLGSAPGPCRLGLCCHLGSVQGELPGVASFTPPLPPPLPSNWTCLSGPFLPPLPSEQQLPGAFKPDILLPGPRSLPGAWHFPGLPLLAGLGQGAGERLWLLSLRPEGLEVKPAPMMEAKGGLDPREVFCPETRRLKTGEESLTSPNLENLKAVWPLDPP
In outline:
as §1

Another test deals with T10, ETS2 (Homo sapiens, UniProt P15036 1-469).
T10 sequence: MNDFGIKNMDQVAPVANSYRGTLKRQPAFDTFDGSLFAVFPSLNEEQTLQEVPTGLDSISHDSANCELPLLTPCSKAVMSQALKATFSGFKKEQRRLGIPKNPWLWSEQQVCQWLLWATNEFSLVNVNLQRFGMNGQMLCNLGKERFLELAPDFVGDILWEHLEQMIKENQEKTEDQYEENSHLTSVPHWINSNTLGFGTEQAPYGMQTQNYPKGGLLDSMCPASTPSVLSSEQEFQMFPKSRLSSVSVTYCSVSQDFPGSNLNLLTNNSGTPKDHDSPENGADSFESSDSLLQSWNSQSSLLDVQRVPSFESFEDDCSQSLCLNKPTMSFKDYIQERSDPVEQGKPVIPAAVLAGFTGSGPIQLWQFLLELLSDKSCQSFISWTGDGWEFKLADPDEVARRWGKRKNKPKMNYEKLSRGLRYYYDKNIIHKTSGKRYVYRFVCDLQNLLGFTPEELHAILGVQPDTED
In outline:
as §1

Another test addresses T11, ETV7 (Homo sapiens, UniProt Q9Y603 1-341).
T11 sequence: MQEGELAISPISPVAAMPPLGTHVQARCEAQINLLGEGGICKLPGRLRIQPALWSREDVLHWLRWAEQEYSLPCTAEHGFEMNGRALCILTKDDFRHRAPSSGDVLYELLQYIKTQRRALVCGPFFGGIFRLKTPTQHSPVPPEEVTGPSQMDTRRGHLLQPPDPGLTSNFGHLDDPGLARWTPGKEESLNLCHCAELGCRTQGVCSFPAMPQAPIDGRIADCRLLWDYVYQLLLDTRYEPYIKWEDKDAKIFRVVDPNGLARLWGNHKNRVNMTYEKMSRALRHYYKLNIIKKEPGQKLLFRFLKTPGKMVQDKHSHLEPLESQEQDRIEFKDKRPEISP
In outline:
as §1

In a further test the target is T12, ETV3 (Homo sapiens, UniProt P41162-2 1-143).
T12 sequence: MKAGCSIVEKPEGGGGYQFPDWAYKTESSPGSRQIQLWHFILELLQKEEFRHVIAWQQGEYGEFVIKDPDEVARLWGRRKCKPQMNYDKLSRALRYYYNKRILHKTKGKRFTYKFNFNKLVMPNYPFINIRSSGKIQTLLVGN
The method, boiled down:
as §1

As to CAGCGC, the binding signal is 1.09 fold enrichment (6-mer frequency, TF over GST control) with FLI1; 1.03 fold enrichment (6-mer frequency, TF over GST control) in the test with ELK1; 1.01 fold enrichment (6-mer frequency, TF over GST control) in the test with GABPA; 1.03 fold enrichment (6-mer frequency, TF over GST control) in the test with ERG; 1.08 fold enrichment (6-mer frequency, TF over GST control) with ELF1; 1.01 fold enrichment (6-mer frequency, TF over GST control) in the test with EHF. Also, the binding signal with SPIB was 1.07 fold enrichment (6-mer frequency, TF over GST control); with ELK3, 1.06 fold enrichment (6-mer frequency, TF over GST control); with ELK4 it was 1.06 fold enrichment (6-mer frequency, TF over GST control); with ETV2 it was 1.07 fold enrichment (6-mer frequency, TF over GST control); with ETV3L, 1.09 fold enrichment (6-mer frequency, TF over GST control); in the test with ETS2, 1.1 fold enrichment (6-mer frequency, TF over GST control). In addition, the binding signal in the test with ETV7 was 1.02 fold enrichment (6-mer frequency, TF over GST control); in the test with ETV3 it was 1 fold enrichment (6-mer frequency, TF over GST control).
